Compound activity deposited in PubChem by several laboratories.
PrP 5UTR inh: inhibition of PrP 5' UTR reporter expression; cell-based PrP 5' UTR mRNA reporter, plate reader; inhibition, % (no concentration beside the values); hit rate 0.35% among 340,000; AID 488862; in the data active = inhibition above about 52%
SSB-PriA inh: K. pneumoniae PriA-SSBct interaction inhibition; AlphaScreen SSBct-PriA binding, biotinylated peptide; inhibition, % at 33 µM; hit rate 0.6% among 430,000; in the data active = inhibition mostly above about 37%, no sharp cut-off; inactive = mostly below about 20%
PrPC surface inh: cell surface PrPC inhibition, primary TR-FRET screen; TR-FRET read-out; inhibition, % at 13.8 µM; P04156; hit rate 0.43% among 370,000; in the data active = inhibition above about 24%
PfHsp40 yeast: restores yeast growth despite PfHsp40 toxicity; S. cerevisiae expressing PfHsp40, growth rescue, ATP luminescence; growth rescue, % at 12.5 µM; hit rate 0.68% among 340,000; AID 504582; in the data active = growth rescue above about 28%, passing the limit was not always enough;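 also: yeast W303a lacking pdr1 and pdr3 grown in galactose medium; growth measured after three days at 30 °C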
SARS 3CLpro inh: SARS-CoV 3CLpro protease inhibition. recombinant SARS-CoV 3CLpro, quenched FRET peptide cleavage. hit rate 0.14% among 290,000. P0C6X7. inhibition, % at 6 µM; in the data active = inhibition above about 12%
Vc quorum ag: quorum light induction in luxS cqsA deficient V. cholerae | V. cholerae BH1578 lux reporter, luminescence, 6 h | hit rate 0.16% among 350,000 | AID 588436 | activation, % at 18.7 µM; in the data active = activation mostly above about 9.7%, no sharp cut-off
Of the large screens only hits and unclear results are named; the others gave an inactive call; ! = repeats disagree. Rows were chosen to be rich in hits. Some 1.6% of all compounds tested hit in one or more screens of this group.

O=C(O)c1ccc(NC(=O)c2cn(-c3ccccc3)nc2-c2ccc(Br)cc2)cc1	PfHsp40 yeast 69
CCCCCCC(NC(=O)c1ccc(C)cc1)C(=O)O (configuration not stated)	SSB-PriA inh 56.6 (no result: SARS 3CLpro inh)
CCCCCn1c(SCC(=O)C(C)(C)C)nc2cc(C(=O)N3CCN(C)CC3)ccc2c1=O	none (no result: PrP 5UTR inh, PrPC surface inh, PfHsp40 yeast, SARS 3CLpro inh, Vc quorum ag)
COc1ccccc1C1NC=C([N+](=O)[O-])C=C1[N+](=O)[O-] (configuration not stated)	SSB-PriA inh 45
Nc1sc2c(c1-c1nc(-c3ccc(Br)cc3)cs1)CCCC2	none (no result: PrP 5UTR inh, PrPC surface inh, PfHsp40 yeast, SARS 3CLpro inh, Vc quorum ag)
CCc1c(-c2ccccc2OC)ncn1Cc1cccc(-c2ccccc2)c1	none (no result: PrP 5UTR inh, SSB-PriA inh, PfHsp40 yeast, SARS 3CLpro inh, Vc quorum ag)
CCn1c2ccccc2c2cc(NS(=O)(=O)c3c(C(=O)OC)sc4ccccc34)ccc21	none (no result: PrP 5UTR inh, PrPC surface inh, PfHsp40 yeast, SARS 3CLpro inh, Vc quorum ag)
CCOc1ccc(-n2c(Cc3cc(=O)[nH]c(=O)[nH]3)nnc2SCC(=O)NC2CCCC2)cc1	none
Cc1ccc(-n2nnnc2SCC(=O)N2CCc3ccccc3C2)cc1	none
CCOc1ccc(-c2csc(-n3nc(C)cc3NC(=O)C(C)(C)C)n2)cc1	none (no result: PrP 5UTR inh, PrPC surface inh, PfHsp40 yeast, SARS 3CLpro inh, Vc quorum ag)
O=[N+]([O-])c1cc(Br)c(Nc2ccccc2)c([N+](=O)[O-])c1	PfHsp40 yeast 67
COC(=O)c1sccc1S(=O)(=O)NCC#CCN(C)C	none (no result: PrP 5UTR inh, PrPC surface inh, PfHsp40 yeast, SARS 3CLpro inh, Vc quorum ag)
Cc1oncc1C(=O)N1CCO[C@H](c2ccccc2)C1	none (no result: PrP 5UTR inh, PrPC surface inh, PfHsp40 yeast, SARS 3CLpro inh, Vc quorum ag)
CCOc1ccc(C=Nc2cccc3ncccc23)cc1	SSB-PriA inh 77.4
O=C(NCCn1ccnc1-c1ncccn1)NC1CCCCC1	none (no result: PrP 5UTR inh, PrPC surface inh, PfHsp40 yeast, SARS 3CLpro inh, Vc quorum ag)
CSc1cccc2cccnc12	SSB-PriA inh 75.3 (no result: PrP 5UTR inh, PrPC surface inh, PfHsp40 yeast, SARS 3CLpro inh, Vc quorum ag)
CCN(CC)c1ccc(C(=S)N2CCN(c3ccccc3)CC2)cc1	none
O=C(Cc1csc(Nc2cccc(Cl)c2)n1)Nc1ccc2c(c1)OCCO2	SSB-PriA inh 20.0 (no result: PrP 5UTR inh, PrPC surface inh, PfHsp40 yeast, SARS 3CLpro inh, Vc quorum ag)
CCN1C(=O)C(NC(C)=O)c2cc(Br)ccc21 (configuration not stated)	none
Cc1ccccc1S(=O)(=O)N1[C@@H](c2ccc(Br)cc2)C(C(=O)O)=CC[C@H]1c1ccc(Cl)cc1	none (no result: SARS 3CLpro inh)
Nc1ccc(C(=O)OCC(=O)N2CCOCC2)cc1[N+](=O)[O-]	PfHsp40 yeast 47.4
COc1ccc(OCCC(=O)OCC(=O)Nc2cccc(S(=O)(=O)N3CCOCC3)c2)cc1	none
COc1ccc(CC(=O)NCC(C)(O)C2CC2)cc1OC (configuration not stated)	none (no result: PrP 5UTR inh, PrPC surface inh, PfHsp40 yeast, SARS 3CLpro inh, Vc quorum ag)
CS(=O)(=O)c1ccc(CC(=O)Nc2nnc(-c3cc(Cl)sc3Cl)o2)cc1	SSB-PriA inh active! (no result: PrP 5UTR inh, PrPC surface inh, PfHsp40 yeast, SARS 3CLpro inh, Vc quorum ag)
O=C(CCc1ccccc1Br)NCCc1ccsc1	none (no result: PrP 5UTR inh, PrPC surface inh, PfHsp40 yeast, SARS 3CLpro inh, Vc quorum ag)
Cc1ccc(CNC(=O)C2COc3ccccc3O2)cc1 (configuration not stated)	PfHsp40 yeast 103.0
CC(C)N1CCC(CNS(=O)(=O)c2ccccc2Cl)CC1	none (no result: PrP 5UTR inh, PrPC surface inh, PfHsp40 yeast, SARS 3CLpro inh, Vc quorum ag)
O=C(CC1CCCC1)N1CCC[C@H](Oc2cccnn2)C1	none (no result: PrP 5UTR inh, PrPC surface inh, PfHsp40 yeast, SARS 3CLpro inh, Vc quorum ag)
CSc1ccccc1OCc1cc(C(=O)N2CCc3[nH]cnc3C2c2ccccn2)no1 (configuration not stated)	SSB-PriA inh 52
CCN1/C(=C/c2ccc3cc(C)ccc3[n+]2C)Sc2ccc3sccc3c21	PfHsp40 yeast 153
O=C(NNC1=C(C(=O)C(F)(F)F)CCC1)c1cccc(Cl)c1	PfHsp40 yeast 54.0
Cc1n[nH]c(=O)nc1NN=Cc1cccs1	SSB-PriA inh 59 (no result: PrP 5UTR inh, PrPC surface inh, PfHsp40 yeast, SARS 3CLpro inh, Vc quorum ag)
O=C1CCN(C(=O)c2ccccc2Cl)c2ccccc2N1	none (no result: PrP 5UTR inh, PrPC surface inh, PfHsp40 yeast, SARS 3CLpro inh, Vc quorum ag)
CC(C)n1c(O)c(C2c3cc(Cl)ccc3Oc3[nH]c(=O)n(C(C)C)c(=O)c32)c(=O)[nH]c1=O (configuration not stated)	PfHsp40 yeast 281 (no result: PrPC surface inh)
Oc1cccc2c(-c3nn[nH]n3)ccnc12	SSB-PriA inh 54 (no result: SARS 3CLpro inh)
Cn1c(-c2ccc(Br)cc2)cnc1SCc1ccccc1	SSB-PriA inh 67.0 (no result: PrP 5UTR inh, PrPC surface inh, PfHsp40 yeast, SARS 3CLpro inh, Vc quorum ag)
O=C(NCc1ccc2c(c1)OCO2)C12CN(Cc3ccccc3)CC1C(c1cccc([N+](=O)[O-])c1)=NO2 (configuration not stated)	SSB-PriA inh 42.8
Cc1ccc(S(=O)(=O)Nc2ccc(O)c3ncccc23)cc1	SSB-PriA inh 46!, PfHsp40 yeast 188
N#CCC(=O)Nc1ccc(C(=O)OCC(=O)C23CC4CC(CC(C4)C2)C3)cc1	none (no result: SARS 3CLpro inh)
COc1ccc(Nc2ccc(S(=O)(=O)N3CCCCCC3)cc2[N+](=O)[O-])cc1	SSB-PriA inh 45.9
OCc1ccnc2c(O)cccc12	SSB-PriA inh 87
COCC(=O)N1CCC(Cn2cnc3ccccc32)CC1	none (no result: PrP 5UTR inh, PrPC surface inh, PfHsp40 yeast, SARS 3CLpro inh, Vc quorum ag)
